In PubChem BioAssay AID1259418 (Broad Institute, 2018) one finds max activity data, which are given here for 73 molecules.

Each structure is given as a SMILES string. Among all 3,400 compounds or so, about 840 (25%) were called active. Not shown: some 11% with an inconclusive outcome. These entries were drawn from the full list. Results with a measured potency or affinity are listed apart. Unmarked numbers belong to inactive results.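 Rule for the calls: active = fitted half-maximal concentration of signal decrease at or below twice the sample's top tested concentration; inconclusive = flat curve between -70 and -30 percent, or poor fit; inactive = flat within 30 percent, signal rise, or potency above limit.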

The nature of this assay: inhibitors of Toxoplasma growth in IFN-γ-primed HeLa – cell-based, ME49Luc, luciferase, 72 h, dose response (AID 1259418). Conditions: T. gondii ME49Luc in IFN-y HeLa, stronger effect = lower value, -100% = high-dose IFN-γ control wells; at 19.5 µM unless noted.
Regarding `CCc1nc(OCC(=O)Nc2cccc(Cl)c2)c2ccccc2n1`, the max activity was 20.4% [at 0.16 µM].

As for `CCOc1ccc(-c2nc3c(s2)CN(S(=O)(=O)c2cccc(Cl)c2C)CC3)cc1`, the max activity is 15.9% [at 10 µM].

As for `Cc1ccc(C)c(-c2coc(-c3ccc(NC(=O)NCc4ccco4)cc3)n2)c1`, the max activity is -45.2% [at 1.35 µM].

As for `Cc1nc(CCNC(=O)C2CCN(C(=O)c3cccc(F)c3)CC2)cs1`, the max activity is -15.3%.

In the case of `Cc1nc(CCNC(=O)C2CCN(C(=O)c3ccc(Cl)cc3)CC2)cs1`, the max activity is -28.7%.

On to `COc1cccc(C(=O)N2CCC(C(=O)NCCc3csc(C)n3)CC2)c1`, for which the max activity is -13.8% [at 0.16 µM].

For `Cc1nc(CCNC(=O)C2CCN(C(=O)c3ccc(F)cc3)CC2)cs1`, the max activity was 11.3% [at 2.6 µM].

As to `CCCNC(=O)C[C@H]1CC[C@@H]2[C@H](COC[C@H](O)CN2C(=O)Nc2ccc(Cl)c(Cl)c2)O1`, the max activity is 33.9%.

As for `O=C(C[C@H]1CC[C@H]2[C@@H](COC[C@@H](O)CN2C(=O)c2cc(Cl)cc(Cl)c2)O1)N1CCc2ccccc2C1`, the max activity is 26.3% [at 10 µM].

As for `CCOc1ccc(-c2nc3c(s2)CN(S(=O)(=O)c2ccc(F)cc2F)CC3)cc1`, the max activity is 95.1%.

On to `Clc1ccc(-c2nc(NCc3cccs3)c3ccccc3n2)cc1`, for which the max activity is 13.5% [at 0.35 µM].

As for `CCc1nc(OCC(=O)Nc2ccc(Br)cc2F)c2ccccc2n1`, the max activity was 35.6% [at 0.68 µM].

In the case of `O=S(=O)(c1ccc(F)cc1)N1CCCCN2[C@H](C1)[C@H](c1ccc(-c3cncnc3)cc1)[C@@H]2CO`, the max activity was 22.1% [at 10 µM].

`CCOC(=O)Cc1ccc(NC(=O)Nc2ccc(-c3nc(-c4ccc(C)cc4C)co3)cc2)cc1`: the max activity was 11.1%.

Take `Cc1ccc(-c2nc(Cn3nnc(-c4nc(-c5ccc(Cl)cc5)no4)c3C)c(C)o2)cc1`: the max activity was -14.4% [at 0.68 µM].

On to `Cc1cccc(C2=NC3(CCN(CC(=O)Nc4ccc(F)cc4F)CC3)NC2=O)c1`, for which the max activity was -4.98% [at 0.68 µM].

Consider `COc1cccc(CC(=O)Nc2ccc(-c3nc(-c4ccc(C)cc4C)co3)cc2)c1`, for which the max activity was -8.08% [at 1.35 µM].

As for `CCn1cc(CN2CCCC2c2cc(C(C)C)no2)c2cc(OC)ccc21` (stereo not drawn), the max activity is 5.61% [at 0.16 µM].

Regarding `COC(=O)Cn1cc(CN2CCCC2c2cc(C(C)C)no2)c2cc(OC)ccc21` (stereo not drawn), the max activity is 18.8% [at 0.35 µM].

In the case of `CCn1cc(CN2CCCC2c2cc(C(C)C)on2)c2ccccc21` (stereo not drawn), the max activity was 8.42% [at 0.16 µM].

Regarding `CCOC(=O)Cn1cc(CN2CCCC2c2c(C)noc2CC)c2ccccc21` (stereo not drawn), the max activity is 12.1% [at 0.16 µM].

Consider `COc1ccc(CC(=O)N2CCC3(CC2)Nc2ccc(C)c(C)c2-n2cccc23)cc1`, for which the max activity is 9.26% [at 0.68 µM].

For `COc1ccccc1NC(=O)N1CCc2nc(-c3ccc(C)cc3)sc2C1`, the max activity is 44.9%.

`Cc1ccccc1-c1nc(CN2CCN(C(=O)Nc3ccc(Cl)cc3)CC2)c(C)o1`: the max activity is -10.3% [at 0.35 µM].

In the case of `Cc1nc(N2CCCC2)nc2c1CCN(C(=O)c1ccoc1C)CC2`, the max activity was -9.94% [at 0.3 µM].

Turning to `CN(C)c1nc(N2CCOCC2)nc2c1CN(Cc1cccs1)CC2`, the max activity was 13.4% [at 5 µM].

On to `CCOc1ccc(-c2nc3c(s2)CN(C(=O)Nc2cc(C)ccc2OC)CC3)cc1`, for which the max activity is 14.6%.

Regarding `COc1ccc(OCC(=O)N2CCC(C(=O)NCCc3csc(-c4ccccc4)n3)CC2)cc1`, the max activity is 12.9%.

For the molecule `COc1ccc(-c2nc3c(s2)CN(S(=O)(=O)c2ccc(NC(C)=O)cc2)CC3)cc1`, the max activity was 17.2% [at 10 µM].

Regarding `CCCCCNC(=O)CCC1Nc2c3ccccc3nc(=S)n2C1=O` (stereo not drawn), the max activity was 12.1% [at 5 µM].

As for `Cc1nc(CCNC(=O)C2CCN(C(=O)c3ccccc3Cl)CC2)cs1`, the max activity was -5.21% [at 1.35 µM].

With `CCOc1ccccc1C(=O)N1CCC(C(=O)NCCc2csc(-c3ccccc3)n2)CC1`, the max activity was -11.4% [at 5 µM].

With `Cc1ccccc1C(=O)N1CCC(C(=O)NCCc2csc(-c3ccccc3)n2)CC1`, the max activity is 23.4% [at 1.35 µM].

In the case of `O=C(NCCc1csc(-c2ccccc2)n1)C1CCN(C(=O)c2cccc(Cl)c2)CC1`, the max activity was 7.04% [at 0.68 µM].

With `O=C(NCCc1csc(-c2ccccc2)n1)[C@H]1CCCN1C(=O)c1ccccc1Br`, the max activity was -16.7% [at 0.16 µM].

Consider `O=C(NCCc1csc(-c2ccccc2)n1)C1CCN(C(=O)c2ccc(F)c(F)c2)CC1`, for which the max activity was 18% [at 5 µM].

As to `O=C(Nc1ccc(-c2nc(-c3ccccc3)co2)cc1)Nc1cccc(Br)c1`, the max activity was 8.78% [at 10 µM].

Take `CCOC(=O)CSc1nc(Nc2ccc(F)c(F)c2)c2ccccc2n1`: the max activity was -35.1% [at 0.35 µM].

As to `Fc1ccc(Nc2nc(SCc3cccc(Cl)c3)nc3ccccc23)cc1`, the max activity was -13.6% [at 1.35 µM].

Consider `COc1ccc(CNc2nc(SCc3ccc(F)cc3)nc3ccccc23)cc1`, for which the max activity is 10.3%.

Take `COc1cc(Nc2nc(SCc3ccc(Cl)cc3)nc3ccccc23)cc(OC)c1`: the max activity was 21% [at 5 µM].

In the case of `Fc1ccc(CSc2nc(Nc3ccc(F)c(F)c3)c3ccccc3n2)cc1`, the max activity was 9.75% [at 1.35 µM].

Consider `Fc1ccc(Nc2nc(SCc3ccccc3Cl)nc3ccccc23)cc1`, for which the max activity is 17.7% [at 0.68 µM].

Take `COc1ccc(-c2noc(C3CCCN3C(=O)c3sc(C)nc3C)n2)cc1` (stereo not drawn): the max activity was 11.1% [at 0.35 µM].

Turning to `COc1ccc(CNC(=O)CCC2N=C3c4ccccc4N=C(SCc4cc(=O)n5ccccc5n4)N3C2=O)cc1` (stereo not drawn), the max activity was 14.6% [at 1.35 µM].

In the case of `Cc1csc(-c2csc(S(=O)(=O)N3CCC(Cc4ccccc4)CC3)c2)n1`, the max activity was -14% [at 0.35 µM].

As for `O=C(CCC1Nc2c3ccccc3nc(=S)n2C1=O)NCc1ccc(F)cc1` (stereo not drawn), the max activity is 21.3%.

For the molecule `Cc1cccc(-c2nc(CSc3nc4c(c(=O)[nH]3)CN(Cc3ccc(F)cc3)CC4)c(C)o2)c1`, the max activity was 16.6% [at 0.16 µM].

Regarding `CSc1ccc(-c2noc(-c3nnn(Cc4nc(-c5ccccc5)oc4C)c3C)n2)cc1`, the max activity is 13.9%.

Consider `COc1ccc(S(=O)(=O)Nc2ccc(-c3nc(-c4ccc(C)c(C)c4)co3)cc2)cc1`, for which the max activity was 54.5% [at 10 µM].

For `CCn1nnc2c(NCCn3ccc4ccccc43)ncnc21`, the max activity was -27.3%.

For the molecule `Cc1nc(-c2cc(S(=O)(=O)N3CCC(C)CC3)c(C)s2)sc1C`, the max activity was -8.09% [at 0.68 µM].

For the molecule `Cc1nc(-c2cc(S(=O)(=O)NCCN3CCC(C)CC3)c(C)s2)sc1C`, the max activity was 16.1% [at 0.35 µM].

In the case of `COc1ccc(NC(=O)Nc2ccc(-c3nc(-c4ccc(C)cc4)co3)cc2)cc1OC`, the max activity is -10.2% [at 1.35 µM].

Take `COc1ccc(CC(=O)N2CCC3(CC2)Nc2cc(F)ccc2-n2cccc23)cc1`: the max activity is 9.99% [at 0.16 µM].

For `Cc1ccc(-c2coc(-c3ccc(NS(=O)(=O)c4ccc(Br)cc4)cc3)n2)cc1C`, the max activity was 22% [at 0.68 µM].

As for `CN1C(=O)c2cc(NC(=O)Cc3cccs3)ccc2OC[C@@H]2O[C@H](CC(=O)N[C@@H]3CCN(Cc4ccccc4)C3)CC[C@@H]21`, the max activity is 12.6% [at 0.6 µM].

In the case of `CN1C(=O)c2cc(NC(=O)Cc3cccs3)ccc2OC[C@@H]2O[C@H](CC(=O)N[C@H]3CCN(Cc4ccccc4)C3)CC[C@@H]21`, the max activity was 21.7%.

On to `Cc1ccc(-c2coc(-c3ccc(NC(=O)Nc4ccccc4)cc3)n2)c(C)c1`, for which the max activity was 15.7% [at 0.16 µM].

As to `Cc1ccc(N2CCN(C(=O)c3ccc(-c4csc(C5CC5)n4)cc3)CC2)c(C)c1`, the max activity was 4.42%.

On to `COc1cc(NC(=O)Nc2ccc(-c3nc(-c4ccccc4)co3)cc2)cc(OC)c1`, for which the max activity is 11.5% [at 0.16 µM].

For the molecule `Cc1ccc(-c2nc3c(s2)CN(C(=O)Nc2cccc(C)c2)CC3)cc1`, the max activity was 26.8% [at 10 µM].

On to `COc1cccc(-c2nc3c(s2)CN(C(=O)Nc2ccc(OC)c(OC)c2)CC3)c1`, for which the max activity is 7.26%.

Consider `Cc1ccc(-c2nc3c(s2)CN(C(=O)Nc2ccccc2C)CC3)cc1`, for which the max activity was 18.7%.

As to `COc1cccc(-c2nc3c(s2)CN(C(=O)Nc2ccc(C)c(C)c2)CC3)c1`, the max activity is 12.6% [at 2.6 µM].

For `COc1ccc(-c2nc3c(s2)CN(C(=O)Nc2cc(C)cc(C)c2)CC3)cc1`, the max activity was 17.7%.

As to `COc1ccc(-c2nc3c(s2)CN(C(=O)Nc2ccc(C)cc2C)CC3)cc1`, the max activity is 24.8%.

On to `Cc1nc(CCNC(=O)C2CCN(S(=O)(=O)c3ccc(F)c(F)c3)CC2)cs1`, for which the max activity was 10.4% [at 5 µM].

Turning to `Cc1ccc2c(c1C)-n1cccc1C1(CCN(C(=O)c3cccc(F)c3)CC1)N2`, the max activity is -11.1% [at 0.35 µM].

`Cc1ccccc1Cn1c(CN2CCC(C(=O)NCCC(C)N3CCCC3)CC2)cc2ccccc21` (stereo not drawn): the max activity was 15.2% [at 0.16 µM].

As to `O=C(NCc1cccnc1)C1CCN(Cc2cc3ccccc3n2Cc2ccccc2Cl)CC1`, the max activity is -4.69% [at 1.35 µM].

For the molecule `O=C(NCCN1CCCC1)C1CCN(Cc2cc3ccccc3n2Cc2ccccc2Cl)CC1`, the max activity was 6.81%.

As to `O=C(Nc1ccc(-c2nc(-c3ccccc3)co2)cc1)Nc1ccccc1F`, the max activity was 103%.
